Hit rate of the full screen: of about 52,000 compounds, about 4,300 (8.3%) were called active. The list comes from a sample in which actives are over-represented; it also holds similar structures and randomly drawn compounds. Unmarked numbers belong to inactive results. Cut-off read from the data, not from the text of the source: active = survival mostly below about 52% (no sharp cut-off); inactive = mostly above about 56%.

The experiment concerns DeltatarO mutant. The experiment in a line: growth inhibition of S. aureus wild type versus tarO mutant, primary screen, teichoic acid synthesis inhibitors, RN4220, OD600 (AID 463173). The settings on record: OD600, 18 h, active compounds read low, screened at 18.75 µg/mL (by protocol).
In the case of `COc1ccc2c(c1)CCc1c(C(=O)Nc3cnn(Cc4ccc(Cl)cc4Cl)c3)noc1-2`, the survival is 142%.

Regarding `Cc1cccc(CCNC(=O)CCc2c(C)nc3c(c(C)nn3-c3ccccc3)c2C)c1`, the survival was 48% (active).

As for `O=C(CCCn1c(=O)c2cccn2c2ccccc21)NCCc1ccc(Cl)cc1`, the survival was 32% (active).

On to `CCOC(=O)CC(NC(=O)Cn1nnc(-c2ccccc2F)n1)c1ccccc1Cl` (centres undefined), for which the survival was 77%.

For `CCOCCCn1c(SCC(=O)NCc2ccccc2)nc2c(sc3ccccc32)c1=O`, the survival was -5% (active).

As to `CCSc1ncc(Cl)c(C(=O)N(Cc2ccc(C(C)(C)C)cc2)C2CCS(=O)(=O)C2)n1` (centres undefined), the survival was 42% (active).

Turning to `Cc1nc(-c2cccnc2)sc1CCNS(=O)(=O)c1ccc(F)cc1`, the survival was 75%.

Take `CCOC(=O)c1c(NC(=O)c2cc(OCC)c(OCC)c(OCC)c2)sc2c1CCCCC2`: the survival is 65%.

With `C=Cc1ccc(Cn2nc(-c3ccc(C)c(S(=O)(=O)N(CC)CC)c3)ccc2=O)cc1`, the survival was 53%.

As for `CCc1ccccc1NC(=O)COCc1cc(-c2ccco2)on1`, the survival was 55%.

Turning to `O=C(NCc1ccc(Cl)cc1)c1cc(S(=O)(=O)N2CCCCC2)c[nH]1`, the survival is 103%.

Regarding `CCCC(=O)Nc1nnc(CCC)s1`, the survival was 80%.

Regarding `CC(=O)N1CCN(CCN2C(=O)C3C4c5ccccc5C(c5ccccc54)C3C2=O)CC1` (centres undefined), the survival was 94%.

For the compound `O=C(Nc1cccnc1)Nc1c[nH]c2c(Cl)cccc2c1=O`, the survival is 89%.

`CCn1c2c(c(=O)n3ncc(C(=O)Nc4ccc(OC(F)(F)F)cc4)c13)CN(Cc1ccc(OC)cc1)CC2`: the survival was 94%.

For `COC(=O)c1sccc1S(=O)(=O)N(CC(=O)Nc1cccc(C)c1C)c1ccc(C)c(C)c1`, the survival is 89%.

As to `Cc1c(Cl)cccc1-n1ncc(C(=O)N2CCc3ccccc3C2)c1C1CCN(C(=O)OC(C)(C)C)CC1`, the survival is 85%.

For the compound `CCOc1ccccc1NC(=O)Cn1c(=O)ccc2cc(S(=O)(=O)N3CCCC3)ccc21`, the survival was 0% (active).

Take `CCOc1ccc(-c2cc3c(=O)n(Cc4nc(-c5cccc(OC)c5OC)oc4C)ccn3n2)cc1Cl`: the survival is 187%.

Take `COc1ccc(-c2onc(C)c2C)cc1S(=O)(=O)NCC1CCN(Cc2cc(C)ccc2C)CC1`: the survival is 100%.

`COC(=O)c1cnc(N2CCN(c3ccc(F)cc3)CC2)c2ccccc12`: the survival was 80%.

For `O=C(c1ccc2c(c1)N(Cc1ccccc1F)C(=O)c1ccccc1S2(=O)=O)N1CCCCCC1`, the survival is 73%.

Take `Fc1ccccc1Nc1c2c(nc3ccccc13)CCC2`: the survival is 95%.

Turning to `NC(=O)CCn1c2ccccc2c2ccccc21`, the survival is 78%.

For `COc1ccc(NC(=O)c2cc3cc(C)ccc3[nH]2)cc1`, the survival was 100%.

For `Cc1cccc(OC(=O)c2cc(-c3ccc4c(c3)OCCO4)on2)c1`, the survival is -2% (active).

Take `CC(=O)Nc1c(C(=O)O)oc2ccc(Cl)cc12`: the survival was 58% (active).

In the case of `N#CCCCN1C(=O)C(=C(C#N)C#N)c2ccccc21`, the survival is 75%.

Consider `Cc1nc2sccn2c(=O)c1S(=O)(=O)Nc1cc(C(F)(F)F)ccc1Cl`, for which the survival was 69% (active).

In the case of `CCC1CCCCN1C(=O)Cn1c(=O)n(-c2ccccc2C(F)(F)F)c(=O)c2c(C)c(C(=O)N(C)C)sc21` (centres undefined), the survival is 80%.

For the compound `CCOC(=O)CSc1nc2c(sc3ccccc32)c(=O)n1CCO`, the survival was -5% (active).

For `C=CCNCc1cccn1-c1ccccc1`, the survival was 76%.

As to `CCCOC(=O)c1c(NC(=O)C2c3ccccc3Oc3ccccc32)sc2c1CCC(C)C2` (centres undefined), the survival is 82%.

Take `Cc1cc(C)nc(Sc2ccccc2)n1`: the survival was 76%.

For the compound `CCOC(=O)c1c(NC(=O)COc2ccc(OC)cc2)sc(C(=O)N(CC)CC)c1C`, the survival was 3% (active).

Turning to `CC(C)c1ccc(S(=O)(=O)NCc2nc3cccnc3n2Cc2ccc(F)cc2)cc1`, the survival was 88%.

Take `COC(=O)c1ccccc1NC(=O)c1cnc(Nc2ccc(OC)cc2)c2ccccc12`: the survival is 61%.

For the compound `Cc1[nH]c2ccc(CNS(=O)(=O)c3ccc(S(=O)(=O)N4CCOCC4)cc3)cc2c1C`, the survival was 91%.

Regarding `COc1ccc(S(=O)(=O)NC2(C(F)(F)F)NC(=O)N(CCc3ccccc3)C2=O)cc1` (centres undefined), the survival was 99%.

In the case of `Cc1ccc(CNC(=O)Cc2c(C(=O)O)c(C)cn2C)cc1`, the survival was 89%.

On to `CN(C(=O)CSc1nc2ccccc2n1Cc1cccc(C(F)(F)F)c1)c1ccccc1`, for which the survival is 66%.

For the compound `CCC(=O)N1c2ccccc2CC1C(=O)N1CCN(c2cccc(Cl)c2)CC1` (centres undefined), the survival was 77%.

As for `COC(=O)c1c(NC(=O)c2ccc(C(C)(C)C)cc2)sc2c1CCC(C)C2` (centres undefined), the survival is 85%.

Turning to `Cc1ccc(N2CCN(C(=O)c3cn(C)c4ccc(S(=O)(=O)N(C)C5CCCCC5)cc4c3=O)CC2C)cc1` (centres undefined), the survival is 91%.

In the case of `COc1ccccc1OCCn1c(NC(=O)c2ccc(Cl)cc2)nc2ccccc21`, the survival is 45% (active).

`C=CCc1cccc2cc(-c3nc4ccc(C(=O)O)cc4[nH]3)c(=O)oc12`: the survival was 92%.

Consider `Cc1ccc2oc(-c3cc(NC(=O)c4cccs4)cc(C)c3O)nc2c1`, for which the survival is 138%.

As for `CCc1ccc(OCC(=O)Nc2cc(-c3nc4cc(C)ccc4o3)ccc2C)cc1`, the survival was 65%.

For the compound `Cc1ccccc1NC(=O)CSC1=Nc2ccccc2C2=NC(CCC(=O)NCc3ccccc3)C(=O)N12` (centres undefined), the survival was 89%.

Take `Cc1ccccc1-c1nc(NC(=O)CSc2ncnc3sc4c(c23)CCCC4)ns1`: the survival is 92%.

As to `COc1ccc(N2CCN(C(c3ccccc3)c3nnc(-c4ccccc4Cl)o3)CC2)cc1` (centres undefined), the survival was 49%.

Consider `CNc1ccc(-c2nc(-c3ccccn3)no2)cc1[N+](=O)[O-]`, for which the survival was 52%.

Turning to `Cc1ccc(N2C(=O)CCSC23C(=O)N(Cc2ccccc2)c2ccccc23)cc1` (centres undefined), the survival is 89%.

As to `COC(=O)c1ccccc1NC(=O)Cn1c(=O)n(-c2cccc(OC)c2)c(=O)c2c(C)c(C(=O)N(C)C)sc21`, the survival is 117%.

On to `CCCSc1ncc(Cl)c(C(=O)Nc2c(C(=O)Nc3ccc(OC)cc3)oc3ccccc23)n1`, for which the survival is 68%.

With `COc1ccc(N2C(=O)CSC23C(=O)N(CC(=O)NC2CCCCC2)c2ccccc23)cc1` (centres undefined), the survival was 83%.

Regarding `COc1cc2c(cc1OC)C(c1ccc(Cl)cc1)N(c1ccc(C)c(F)c1)C(=O)C2` (centres undefined), the survival is 42% (active).

Consider `COc1ccccc1N1CCN(C(=O)c2cc3c(=O)n(Cc4ccco4)ccc3nc2C)CC1`, for which the survival is 80%.

With `O=C(NCc1ccccc1Cl)c1ccc2nc(Cc3ccccc3)oc2c1`, the survival was 60%.

For the origin of these results see PubChem BioAssay AID463173 (ICCB-Longwood Screening Facility, Harvard Medical School, 2010).
